Bioassay records as filed in PubChem.
PfHsp90 set2: growth inhibition of PfHsp90-expressing yeast, primary screen, antimalarial PfHsp90 inhibitor project, S. cerevisiae, BacTiter-Glo luminescence, single point, set 2. BacTiter-Glo ATP, 48 h; yeast lacking PDR1 and PDR3 efflux regulators. 310,000 compounds, 0.32% hits. AID 504621, 2011. inhibition, % at 9.4 µM;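 active = every replicate shows inhibition above about 80%, whatever the replicate mean, limit read from the data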
tim23-1 inh: growth inhibitors of tim23-1 mutant yeast, primary screen, luminescence, uHTS. S. cerevisiae tim23-1 growth, BacTiter-Glo luminescence, 24 h. inhibition, % at 20 µM. 330,000 compounds, 1.3% hits;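 active = growth inhibition of the mutant yeast at or above 50%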;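 also: temperature-sensitive mutant grown at 25 °C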
SKKanGAS inh: S. pyogenes SKKanGAS growth inhibitors in kanamycin, primary screen, streptokinase expression inhibitor project, SKKanGAS strain, BacTiter-Glo luminescence; 6 h; inhibition, % at 7.5 µM; 300,000 compounds, 1.3% hits;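 active = mean replicate score, as percent of positive control median, at least 50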;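 also: strain carries kanamycin resistance gene driven by streptokinase promoter and grows in 40 µg/ml kanamycin; loss of luminescence reflects streptokinase promoter inhibition or plain growth inhibition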
tim10-1 inh: growth inhibitors of tim10-1 mutant yeast, primary screen, luminescence, uHTS. S. cerevisiae tim10-1 ts strain growth, BacTiter-Glo, 24 h. inhibition, % at 20 µM. 330,000 compounds, 2.2% hits. AID 463190, 2010;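 active = inhibition of at least 40%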;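 also: mutant grown at 25 °C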
TIM10 inh: growth inhibitors of isogenic TIM10 control yeast, primary screen, counter-screen for tim10-1 yeast inhibitor project, luminescence, uHTS; AID 463195, 2010; 330,000 compounds, 1.4% hits; S. cerevisiae TIM10 strain growth, BacTiter-Glo luminescence, 24 h; inhibition, % at 10 µM;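 active = inhibition of 40% or more at the single tested concentration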;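 also: wild-type TIM10 isogenic control strain grown at permissive 25 °C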
tim10-1 conf: growth inhibitors of tim10-1 mutant yeast, confirmation, single concentration, luminescence, S. cerevisiae; shares compounds with tim10-1 inh; S. cerevisiae tim10-1 ts strain growth, BacTiter-Glo, 24 h; inhibition, % at 20 µM; 7,400 compounds, 56% hits; AID 463213, 2010;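 active = inhibition of yeast growth at or above a set limit in either of two repeat tests at 20 µM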;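 also: tim10-1 mutant grown at permissive 25 °C to find synthetic lethal compounds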
TIM10 conf: growth inhibitors of wild-type TIM10 yeast, confirmation, counter-screen for tim10-1 synthetic lethality project, single concentration, luminescence, S. cerevisiae. S. cerevisiae tim10 strain growth, BacTiter-Glo luminescence, 24 h. 4,600 compounds, 63% hits. inhibition, % at 10 µM. shares compounds with TIM10 inh;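 active = inhibition of yeast growth at or above a set limit in either of two replicates at 10 µM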; also: this counterscreen used the strain with wild-type TIM10
Numbers stand for hits; – = inactive; ? = inconclusive; · = no result shown. This is a sample that favours compounds with a hit; in the whole collection about 4.4% have one here.

SMILES | PfHsp90 set2 | tim23-1 inh | SKKanGAS inh | tim10-1 inh | TIM10 inh | tim10-1 conf | others
Cc1ccccc1NC(=O)C1CC(=O)N(c2ccc3c4c(cccc24)CC3)C1 (stereo not drawn) | – | – | – | – | – | ·
COc1cc2cnc(-c3cccnc3)cc2cc1OC | – | – | · | – | – | ·
COc1ccc(-c2cc3nc4n(c(=O)c3s2)CCCCC4)cc1 | – | – | – | – | – | ·
O=C(Oc1c(CN2CCOCC2)cc(Cl)c2cccnc12)c1cccs1 | – | – | – | 47 | 42 | 41 | TIM10 conf=–
Cn1c(NN)nc2c1c(=O)n(Cc1ccccc1)c(=O)n2C | – | – | – | – | – | ·
Clc1ccc(Cn2c(-c3cccnc3Cl)nc3ccccc32)cc1 | – | – | – | 42.6 | – | –
O=C(NC(=S)NCCC1=CCCCC1)c1ccccc1Br | – | – | ? | 43 | 46 | 31 | TIM10 conf=41
COc1cccc(NC(=O)N2CCc3ccccc3C2)c1 | – | – | – | – | – | ·
O=[N+]([O-])c1ccc(S(=O)(=O)c2ccccc2)nc1 | – | – | – | 64 | 60 | 58 | TIM10 conf=52
CCOC(=O)C1CCCN(C(=O)c2sc3nc(-c4ccc(F)cc4)cn3c2C)C1 (stereo not drawn) | – | – | – | 52.7 | 55.7 | 48.3 | TIM10 conf=42.5
COc1ccccc1CNC(=O)c1c(N)n(CCCN2CCOCC2)c2nc3ccccc3nc12 | – | · | – | · | · | ·
Cc1c(NC(=O)COc2c(F)c(F)c(F)c(F)c2F)c(=O)n(-c2ccccc2)n1C | – | – | – | – | – | ·
Cc1cc(O)c(C(C[N+](=O)[O-])c2ccc(Cl)cc2)c(=O)o1 (stereo not drawn) | – | – | – | – | – | ·
Cc1cccc(NC(=O)CNC(=O)CN2C(=O)NC3(CCCCC3C)C2=O)c1C (stereo not drawn) | – | – | – | – | – | ·
CC1(C)CC(=O)C(C2=NC3(CCCCC3)Cc3ccccc32)=C(O)C1 | – | – | – | – | – | ·
COc1ccc(C(=O)Nc2ccc(S(=O)(=O)N3CCCC3)cc2)cc1 | – | – | – | 55 | 45 | – | TIM10 conf=33
CCN1CCN(c2cc(N3CCc4ccccc4C3)c(F)cc2[N+](=O)[O-])CC1 | – | – | – | 41 | 41 | 32 | TIM10 conf=–
O=c1nc2n(CCO)c3ccccc3cc-2c(=O)[nH]1 | – | · | · | · | · | ·
Cc1cccc(OCC(=O)Nc2ccccc2N2CCN(C(=O)C(C)C)CC2)c1C | · | – | – | 48.2 | – | 29.9
O=C(NC(=S)Nc1ccccc1Br)C1CC1 | – | – | – | – | – | ·
CCN(CC)C(=O)[C@H]1C[C@H](CC(=O)NC(C)(C)C)C(=O)N2CCc3c([nH]c4cc(CCC(=O)N(C)C)ccc34)[C@]12C | – | – | · | – | – | ·
CC1CCN(Cc2nnnn2-c2ccc(Cl)cc2)CC1 | – | – | – | 56.5 | – | 36.8
CS(=O)(=O)c1ccc(C(=O)OCc2nnc(-c3ccc(Cl)cc3)o2)cc1[N+](=O)[O-] | · | – | – | 59 | 51 | 56 | TIM10 conf=41
COc1ccccc1Nc1nc(N)nc(CSC(=S)N2CCCCC2C)n1 (stereo not drawn) | – | – | – | 42 | 49 | – | TIM10 conf=–
COC(=O)[C@H](CC(C)C)NC(=O)Cn1cnc2c(NCc3ccccc3)ncnc21 | – | – | · | – | – | ·
SMILES | PfHsp90 set2 | tim23-1 inh | SKKanGAS inh | tim10-1 inh | TIM10 inh | tim10-1 conf | others
Cc1cccc(-n2c(C)cc(/C=C3\NC(=O)NC3=O)c2C)c1 | – | – | – | – | – | ·
O=C(/C=C/c1ccc(-c2ccccc2)o1)c1ccccc1 | – | – | – | – | 54 | 59 | TIM10 conf=48
O=C(c1ccc([N+](=O)[O-])s1)N1CCCc2ccccc21 | – | – | – | 54 | 40 | 49 | TIM10 conf=51
Cc1nn(C)c(C)c1NC(=O)Nc1ccc(Cl)c(Cl)c1 | – | – | – | 60 | 40 | 58 | TIM10 conf=–
COc1ccc(OC)c2c1C(=O)C(Cl)=C(Cl)C2=O | 110.0 | – | – | 91.1 | 96.4 | 93.7 | TIM10 conf=99.3
Cc1cc(C(=O)O)c2ccccc2n1 | – | – | – | – | – | ·
Cc1ccc(C(=O)N2CCN(Cc3ccccc3)CC2)o1 | – | – | – | – | – | ·
Cc1ccc(SCCC(=O)N/N=C/c2ccccc2O)cc1 | – | – | – | 43 | 48 | – | TIM10 conf=44
CCN(CC)CCCN(C(=O)c1cccc(C)c1)c1nc(-c2ccc(OC)cc2)cs1 | – | – | – | – | – | ·
O=C(Nc1ccccc1)Nc1ccc(S(=O)(=O)N2CCCCC2)cc1 | – | – | – | 43 | 51 | 32 | TIM10 conf=–
O=C(NCc1ccc(Cl)cc1)C1CCCCN1S(=O)(=O)c1ccccc1 (stereo not drawn) | – | – | – | – | – | ·
COc1cccc(C(=O)Nc2cc(C(=O)NCc3ccc(C)cc3)ccc2N2CCC3(CC2)CC(c2cccc(Br)c2)=NO3)c1 | – | – | · | – | – | ·
Cc1ccc2c(c1)C1CN(C)CCC1N2C(=O)c1cccc(S(=O)(=O)N2CC(C)CC(C)C2)c1 (stereo not drawn) | – | – | – | 47 | 55 | 43 | TIM10 conf=38
O=C(COc1cccc(C(F)(F)F)c1)Nc1ccc(S(=O)(=O)N2CCCC2)cc1 | – | – | · | 50 | 68 | 53 | TIM10 conf=51
CCOc1ccc(OCc2ccc(C(=O)NC(C)(C)C)o2)cc1 | – | – | – | – | – | ·
Cc1nccn1-c1cc(C(C)(C)C)nc2c(-c3ccccc3)cnn12 | – | – | – | 50 | 54 | 48 | TIM10 conf=55
CCOC(=O)N=Nc1c(O)n(CC(=O)OC)c2ccccc12 | – | – | – | – | – | ·
O=C1N=C(N2CCCCC2)S/C1=C\c1ccncc1 | – | – | – | – | – | ·
C[C@H](CO)N1C[C@H](C)[C@@H](CN(C)S(=O)(=O)c2cn(C)cn2)Oc2c(NC(=O)Nc3ccc4c(c3)OCO4)cccc2C1=O | – | – | · | – | – | ·
O=Cc1cccc(OC(=O)c2ccc(Cl)cc2Cl)c1 | · | – | – | 42 | 45 | – | TIM10 conf=–
Cc1nc(NCc2cccnc2)c2c3c(sc2n1)CCCC3 | – | – | – | 44.5 | – | –
CC(CCC(=O)O)C1CCC2C3CC(O)C4CC(O)CC[C@]4(C)C3CCC12C (stereo partly drawn) | – | · | · | · | · | ·
O=C(Nc1ccc2nc(-c3ccco3)[nH]c2c1)c1cccs1 | – | – | – | – | 66 | – | TIM10 conf=–
N/C(=N\OC(=O)Cc1ccccc1)c1ccc([N+](=O)[O-])cc1 | – | – | – | – | – | ·
CC1C/C(=C/c2ccncc2)C(=O)/C(=C/c2ccncc2)C1 (stereo not drawn) | 98 | – | – | 44 | 84 | 39 | TIM10 conf=89
CCOC(=O)CSC1=NC(=O)/C(=C\c2ccc(OC(C)=O)cc2)S1 | – | – | – | 69 | 51 | 69 | TIM10 conf=63
C=CCNc1nc(Cl)nc(NC2CCCCC2)n1 | – | – | – | – | – | ·
